High-throughput results (PubChem)
TIM10 inh – inhibits growth of TIM10 yeast strain | S. cerevisiae TIM10 strain growth, BacTiter-Glo luminescence, 24 h | inhibition, % at 10 µM | 330,000 compounds, 1.4% hits | AID 463195;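 active = inhibition of 40% or more at the single tested concentration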;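 also: wild-type TIM10 isogenic control strain grown at permissive 25 °C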
tim10-1 inh – growth inhibitors of tim10-1 mutant yeast | S. cerevisiae tim10-1 ts strain growth, BacTiter-Glo, 24 h | inhibition, % at 20 µM | 330,000 compounds, 2.2% hits;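 active = inhibition of at least 40%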;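 also: mutant grown at 25 °C; 0% = DMSO wells with yeast and 100% = wells holding no yeast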
SKKanGAS inh – SKKanGAS growth inhibition; S. pyogenes SKKanGAS, kanamycin growth, BacTiter-Glo, 6 h; inhibition, % at 7.5 µM; 300,000 compounds, 1.3% hits; AID 1662;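 active = mean replicate score, as percent of positive control median, at least 50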;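 also: strain carries kanamycin resistance gene driven by streptokinase promoter and grows in 40 µg/ml kanamycin; loss of luminescence reflects streptokinase promoter inhibition or plain growth inhibition; 0% = median of DMSO wells and 100% = positive control at its reference dose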
tim23-1 inh – growth inhibitors of tim23-1 mutant yeast. 330,000 compounds, 1.3% hits. S. cerevisiae tim23-1 growth, BacTiter-Glo luminescence, 24 h. inhibition, % at 20 µM;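 active = growth inhibition of the mutant yeast at or above 50%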;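 also: temperature-sensitive mutant grown at 25 °C; plate controls were DMSO-treated mutant yeast for no effect and medium wells lacking yeast for full effect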
NALP3 yeast inh – inhibitors of NALP3 inflammasome in yeast | Yeast reconstituted NLRP3/ASC/caspase-1, beta-gal luminescence, 24 h | inhibition, % at 10 µM | 330,000 compounds, 0.39% hits;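 active = inhibition of 50% or more; inactive = inhibition below 50%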;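 also: plate controls were induced DMSO wells for no effect and uninduced yeast grown without galactose for full effect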
PfHsp90 yeast 2 – reduces growth (ATP signal) of yeast expressing P. falciparum Hsp90; S. cerevisiae expressing PfHsp90, BacTiter-Glo ATP, 48 h; yeast lacking PDR1 and PDR3 efflux regulators; inhibition, % at 9.4 µM; 310,000 compounds, 0.32% hits;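 active = every replicate shows inhibition above about 80%, whatever the replicate mean, limit read from the data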;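 also: 0% = DMSO neutral controls and 100% = 20 µM radicicol positive controls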
tim10-1 conf – confirmation of tim10-1 mutant yeast growth inhibitors | S. cerevisiae tim10-1 ts strain growth, BacTiter-Glo, 24 h | inhibition, % at 20 µM | 7,400 compounds, 56% hits | AID 463213 | shares compounds with tim10-1 inh;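 active = inhibition of yeast growth at or above a set limit in either of two repeat tests at 20 µM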;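 also: tim10-1 mutant grown at permissive 25 °C to find synthetic lethal compounds; 0% = DMSO yeast wells and 100% = medium wells without yeast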
TIM10 conf – confirmation of TIM10 yeast growth inhibitors | shares compounds with TIM10 inh | S. cerevisiae tim10 strain growth, BacTiter-Glo luminescence, 24 h | inhibition, % at 10 µM | 4,600 compounds, 63% hits | AID 463215;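 active = inhibition of yeast growth at or above a set limit in either of two replicates at 10 µM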;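 also: this counterscreen used the strain with wild-type TIM10; 0% = yeast with DMSO and 100% = medium wells lacking yeast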
tim23-1 confirm – confirmation of tim23-1 mutant yeast growth inhibitors; shares compounds with tim23-1 inh; S. cerevisiae tim23-1 growth, BacTiter-Glo luminescence, 24 h; inhibition, % at 20 µM; 4,400 compounds, 83% hits; AID 463218;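 active = inhibition above about 39% in either of two replicate wells at 20 µM, limit read from the data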;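 also: temperature-sensitive tim23-1 mutant grown at 25 °C; 0% = DMSO wells with yeast and 100% = medium wells without yeast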
* hit, by the source's call; / = no result given. Sampled rows, rich in hits. Any-hit rate of the full collection: about 4.6%.

SMILES | TIM10 inh | tim10-1 inh | SKKanGAS inh | tim23-1 inh | NALP3 yeast inh | PfHsp90 yeast 2 | tim10-1 conf | TIM10 conf | tim23-1 confirm
CC(CCc1ccccc1)NC(=S)NC(=O)c1ccco1 (stereo not given) | 20 | 8 | 4 | 44 | 29 | -5 | / | / | /
O=C(Nc1ccc(OC(F)F)c(Cl)c1)c1cccc(OC(F)F)c1 | 63* | 71* | -1 | 71* | -36 | 6 | 63* | 59* | 76*
COC(=O)c1c(NC(=O)c2ccc([N+](=O)[O-])o2)sc2c1CCN(C(C)C)C2 | 94* | 91* | 57* | 91* | 16 | -120 | 91* | 98* | 92*
O=c1[nH]c(COc2ccc(Cl)cc2Br)nc2ccccc12 | -6 | 10 | 5 | 28 | 32 | -13 | / | / | /
O=C(ON=C1CCN(c2ccc([N+](=O)[O-])cc2)CC1)c1ccccc1 | 52* | 47* | 11 | 64* | 14 | -25 | 24 | 60* | 60*
CC(=O)C1=C(C)Nc2ncnn2C1c1ccccc1 (stereo not given) | -26 | -12 | 14 | 0 | 12 | 20 | / | / | /
O=C(O)CCN1C(=O)/C(=C\c2ccncc2)SC1=S | 9 | 6 | -2 | 8 | 14 | 30 | / | / | /
N/C(=N\OC(=O)c1ccc2c(c1)OCO2)c1cccc(Br)c1 | 92* | 68* | -3 | 78* | 15 | / | 48* | 96* | 88*
COc1ccccc1CNC(=O)[C@@H]1CCCN1S(=O)(=O)c1ccccc1F | 11 | 7 | -1 | 17 | 20 | 28 | / | / | /
N/C(=N\OC(=O)c1ccc(=O)n(Cc2ccc(Cl)cc2)c1)c1ccccn1 | 54* | 67* | 8 | 53* | -1 | / | 60* | 53* | 48*
COc1cccc(C=O)c1OCCCOc1cccc2cccnc12 | 41* | 45* | 0 | 65* | 2 | -32 | 33* | 34* | 55*
O=C(c1ccc(Cl)c(Cl)c1)N1CCC(=O)N(C(COCc2ccccc2)Cc2ccccc2)CC1 (stereo not given) | 21 | 40 | 18 | 48 | 14 | 2 | / | / | /
CC(C)NCCCCOc1ccccc1-c1ccccc1 | 9 | 10 | -3 | -2 | 10 | / | / | / | /
CCCC1CCc2[nH]nc(C(=O)NN)c2C1 (stereo not given) | -16 | 3 | / | 26 | 7 | 20 | / | / | /
O=C1Nc2ccccc2/C1=C/C(=O)c1cccs1 | 68* | 51* | 4 | 55* | 30 | -29 | 60* | 93* | -42
COc1cc(CN(C)CC2CCCN(CCc3ccccc3F)C2)cc(Cl)c1OC (stereo not given) | 1 | 1 | 1 | -29 | 32 | 2 | / | / | /
COc1ccccc1C/C(N)=N/OC(=O)/C=C/c1ccccc1 | 83* | 53* | 2 | 75* | 3 | -13 | 33* | 83* | 76*
O=C(O)c1cccc(N2C(=O)c3cc4cccc(Br)c4cc3C2=O)c1 | -21 | 5 | -13 | 50 | 14 | -86 | / | / | 24
O=C(/C=C/c1c(Cl)cccc1Cl)n1cccn1 | 41* | 56* | 10 | 60* | 17 | / | 57* | 55* | 85*
O=C(Cc1c(F)cccc1Cl)Nc1nc2ccccc2s1 | 48* | 43* | 9 | 55* | 29 | -33 | 30* | 34* | 63*
COC(=S)Nc1cccc(C(F)(F)F)c1 | 9 | 6 | 19 | 0 | -1 | -18 | / | / | /
CC(=O)Nc1ccc(N=Cc2c(O)c(C(=O)Nc3ccccc3)cc3ccccc23)cc1 | 63* | 49* | 61* | 64* | 14 | / | 1 | 21 | 34
S=c1[nH]ncn1/N=C/c1cccc(Oc2ccccc2)c1 | 52* | 61* | 6 | 56* | 36 | -13 | 46* | 0 | 56*
COc1ccc(-n2nc(C#N)c(Cl)cc2=O)cc1 | 31 | 47* | / | 61* | -41 | -206 | 30 | / | 48*
CCN(CC)C(=O)Cn1cc(S(=O)(=O)CC(=O)N2CCOCC2)c2ccccc21 | -11 | 3 | 2 | 8 | 2 | 1 | / | / | /
SMILES | TIM10 inh | tim10-1 inh | SKKanGAS inh | tim23-1 inh | NALP3 yeast inh | PfHsp90 yeast 2 | tim10-1 conf | TIM10 conf | tim23-1 confirm
COc1ccc(C(=O)COC(=O)c2nc3nccc(C)n3n2)cc1F | -3 | -3 | / | 10 | 7 | -27 | / | / | /
COc1ccc(S(=O)(=O)N2CCCCC2)cc1NC(=O)CCOc1cc(C)ccc1C | 8 | 13 | / | 11 | 12 | 15 | / | / | /
CC1CN(CC(=O)Nc2ccc([N+](=O)[O-])cc2Br)CC(C)O1 (stereo not given) | 11 | 0 | 2 | 13 | 1 | 25 | / | / | /
CCCCCCC(=O)N/N=C/c1ccc(Br)cc1 | 34 | 50* | 0 | 73* | 6 | -9 | 33* | / | 73*
CCc1ccccc1NCC(=O)Nc1ccc(Cl)c(C(F)(F)F)c1 | 48* | 68* | -1 | 52* | -3 | 19 | 54* | 12 | 57*
Cc1ccccc1OCC(=O)Nc1nc(-c2ccncc2)cs1 | 22 | 26 | / | 26 | 1 | -7 | / | / | /
COc1ccc(-c2oc3ccccc3c(=O)c2OC(C)=O)cc1 | 55* | 42* | 16 | 60* | 4 | 3 | 34* | 48* | 59*
OCC(O)/C=N/Nc1nc(Nc2ccccc2)nc(Nc2ccccc2)n1 (stereo not given) | 46* | 50* | 17 | 54* | 29 | -11 | 28 | 45* | 48*
CCn1c2ccccc2c2cc(/C(C)=N/O)ccc21 | 42* | 61* | -4 | 75* | 14 | 5 | 56* | 45* | 84*
O=C(NC(=S)N(CCc1ccccc1)CCc1ccccc1)c1ccco1 | 42* | 49* | 82* | 51* | 8 | -59 | 44* | -10 | 51*
CC(=O)C(=Cc1cn(-c2ccccc2)nc1-c1ccccc1)C(C)=O | 57* | 67* | / | 82* | 5 | -10 | 68* | 53* | 83*
O=C(Nc1ccc2nc3ccccc3nc2c1)c1ccccc1 | / | / | 10 | / | / | 43 | / | / | /
CSCC[C@H](NC(=O)C1=NN(c2c(F)c(F)cc(F)c2F)C(=O)CC1)c1nc2ccccc2[nH]1 | 2 | -9 | -16 | -2 | -4 | 3 | / | / | /
O=C(/C=C/c1ccccc1)c1ccc(NC2=NCCCS2)cc1 | / | / | / | / | / | 12 | / | / | /
COc1cc2c(cc1OC)[C@@H](NC(=O)C(C)C)[C@H](OCc1ccccc1)C2 | -8 | 4 | / | 20 | / | -10 | / | / | /
